Test results from the supplement of paper PMC6555819.

Assays:
Assay in all cases: PBM binding z-score (relative to random genomic background probes); higher = stronger binding; sequences stand for … in GC…GCGATTGACAGCGTAGAATGAAGG
[1] = system: FXR:RXRa (NR concentration 270 nM, RXRa partner concentration 90 nM)
Procedure, shortened: (§1)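 Binding z-scores were set against random background probes. The data came from custom Agilent 4×180K protein-binding microarrays carrying double-stranded probes with 34-nt variable regions, incubated 1 h with ligand-free nuclear receptor dimers. Partner-specific antibodies detected binding, and scanned fluorescence was regression-normalized.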

[2] = system: LXRa:RXRa (NR concentration 270 nM, RXRa partner concentration 90 nM)
Procedure, shortened: as §1

[3] = system: LXRa homodimer (NR concentration 270 nM)
Procedure, shortened: as §1

[4] = system: LXRb:RXRa (NR concentration 270 nM, RXRa partner concentration 90 nM)
Procedure, shortened: as §1

[5] = system: LXRb homodimer (NR concentration 270 nM)
Procedure, shortened: as §1

[6] = system: PPARa:RXRa (NR concentration 270 nM, RXRa partner concentration 90 nM)
Procedure, shortened: as §1

[7] = system: PPARg:RXRa (NR concentration 180 nM, RXRa partner concentration 90 nM)
Procedure, shortened: as §1

[8] = system: PPARg:RXRa 270nM:90nM, anti-RXR (NR concentration 270 nM, RXRa partner concentration 90 nM)
Procedure, shortened: as §1

[9] = system: PPARg:RXRa 30nM:10nM, anti-RXR (NR concentration 30 nM, RXRa partner concentration 10 nM)
Procedure, shortened: as §1

[10] = system: PPARg:RXRa 90nM:30nM, anti-RXR (NR concentration 90 nM, RXRa partner concentration 30 nM)
Procedure, shortened: as §1

[11] = system: PPARg:RXRa DBDmut IVT, anti-RXR (DBD mutation: RXRa K156A/R161A, NR concentration 270 nM, RXRa partner concentration 90 nM)
Procedure, shortened: as §1

[12] = system: PPARg:RXRa IVT, anti-PPARg (NR concentration 270 nM, RXRa partner concentration 90 nM)
Procedure, shortened: as §1

[13] = system: PPARg DBDmut:RXRa IVT, anti-PPARg (DBD mutation: PPARg1 K132A/R137A, NR concentration 270 nM, RXRa partner concentration 90 nM)
Procedure, shortened: as §1

[14] = system: PPARg DBDmut IVT, anti-PPARg (DBD mutation: PPARg1 K132A/R137A, NR concentration 270 nM)
Procedure, shortened: as §1

[15] = system: PPARg homodimer (NR concentration 180 nM)
Procedure, shortened: as §1

[16] = system: PXR:RXRa (NR concentration 270 nM, RXRa partner concentration 90 nM)
Procedure, shortened: as §1

[17] = system: PXR homodimer (NR concentration 270 nM)
Procedure, shortened: as §1

[18] = system: RARa:RXR (NR concentration 270 nM, RXRa partner concentration 90 nM)
Procedure, shortened: as §1

[19] = system: RARa homodimer (NR concentration 270 nM)
Procedure, shortened: as §1

[20] = system: RARb:RXRa (NR concentration 270 nM, RXRa partner concentration 90 nM)
Procedure, shortened: as §1

Sequence | PBM binding z-score [1] | PBM binding z-score [2] | PBM binding z-score [3] | PBM binding z-score [4] | PBM binding z-score [5] | PBM binding z-score [6] | PBM binding z-score [7] | PBM binding z-score [8] | PBM binding z-score [9] | PBM binding z-score [10] | PBM binding z-score [11] | PBM binding z-score [12] | PBM binding z-score [13] | PBM binding z-score [14] | PBM binding z-score [15] | PBM binding z-score [16] | PBM binding z-score [17] | PBM binding z-score [18] | PBM binding z-score [19] | PBM binding z-score [20]
CCGACTGGGGCAGAAGGGTTACCATACCATCCGG | -0.34 | -0.358 | -0.422 | -0.143 | -0.958 | 0.847 | 1.13 | 1.14 | -0.416 | 0.389 | 1.09 | 1.56 | -0.531 | -1.22 | 0.108 | -0.0806 | -0.804 | 0.392 | -0.582 | 0.984
TCGAGTAGGTTAGGGGAATTCAGAATGGCGTCGA | -0.0318 | -0.209 | -0.147 | 0.224 | -0.435 | 0.565 | 0.159 | 1.02 | 1.11 | 1.18 | 2.13 | 1.78 | 0.128 | -0.466 | 0.866 | -0.0984 | 0.0558 | -0.0883 | 0.338 | 0.249
ACTCGGAGTACAAAGGTCAGAGCTACGCCAGTGA | 4.23 | 4.12 | 1.57 | 3.56 | 0.437 | 5.17 | 8.46 | 7.54 | 7.42 | 8.33 | 0.771 | 3.83 | -0.013 | 0.136 | 3.32 | 4.1 | 0.393 | 4.96 | 2.36 | 4.39
GCTGCTACGTCAACTGATGGTCAGCTAAAGCTCG | -0.601 | -0.63 | -0.84 | -0.799 | -1.1 | -0.483 | -0.201 | -0.736 | -0.808 | -0.829 | -0.232 | -0.749 | -0.632 | -1.06 | -1.02 | -0.736 | -1.23 | -0.62 | -1.34 | -0.291
CCTAGTTGGTTAAGGTCACACACGCTATAGGTAC | 4.71 | 4.56 | 2.6 | 4.3 | 1.42 | 4.33 | 2.68 | 3.2 | 1.24 | 2.39 | 1.64 | 2.5 | 1.48 | 1.66 | 3.91 | 4.46 | 4.13 | 4.85 | 2.51 | 4.24
ACTAGTTGGTCAGCTGAGGTCACCCACAATTCGG | 3.88 | 3.1 | 2.1 | 3.2 | 0.552 | 3.63 | 1.42 | 2.6 | 0.58 | 2.01 | 1.12 | 2.73 | 0.761 | 0.737 | 3.43 | 5.45 | 1.71 | 4.87 | 1.52 | 3.58
TCATATAGGTAAAGGTGAAGGTCGAACGATATGA | 1.28 | 1.29 | -0.098 | 1.57 | 0.0286 | 3.41 | 4.01 | 4.29 | 4.42 | 4.54 | 4.25 | 4.21 | 1.49 | 1.44 | 1.37 | 1.57 | 0.53 | 2 | 0.708 | 2.45
CGTGCTAGGTCATGGTCAGCTAATCTACAGTATG | 3.55 | 2.46 | 0.0428 | 1.84 | -0.338 | 3.36 | 2.98 | 2.8 | 0.471 | 2.11 | 4.45 | 4.25 | 0.168 | -0.51 | 1.36 | 1.5 | -0.399 | 2.51 | -0.32 | 3.94
ATCTCTAGGTAAAGTTCAGTCAAAGATCGATAGA | 1.73 | 3.21 | 2.37 | 1.64 | 0.899 | 2.44 | 3.53 | 4.45 | 2.64 | 4.1 | 1.91 | 2.68 | 1.08 | 1.44 | 1.63 | 2.32 | 1.93 | 1.48 | 1.68 | 2.55
ATCTCTAGGTAACAAGTTCTGTGAAAGAGAGGAC | 0.351 | 0.0214 | 0.142 | 0.0812 | 0.681 | 0.641 | 1.01 | 1.5 | 0.751 | 1.08 | 3.07 | 2.91 | 1.35 | 1.11 | 0.9 | 0.15 | 0.424 | 0.67 | 0.681 | 0.332
ATCGAAAGGTCGAGGTGAGTATGGAGAAAGGGAA | 3.95 | 3.28 | -0.073 | 2.56 | 0.624 | 4.45 | 3.02 | 3.6 | 1.01 | 2.39 | 0.289 | 2.45 | 0.568 | 0.731 | 1.64 | 2.3 | 0.205 | 2.72 | 0.528 | 3.95
CAAACTAGGTCAAGGGTCAAAGTCGAGCCAACCA | 7.52 | 5.72 | 2.34 | 5.71 | 1.02 | 7.64 | 13.1 | 10.9 | 11.4 | 11.8 | 8.5 | 9.08 | 6.09 | 4.1 | 5.23 | 5.66 | 0.825 | 7.15 | 1.84 | 5.38
AATCAAAGTTCATCTAGGTAACGTAAGATATGCT | 6.64 | 6.2 | 7.11 | 4.15 | 2.37 | 4.75 | 4.35 | 4.25 | 2.04 | 3.19 | 0.153 | 2.87 | 1.79 | 1.11 | 2.75 | 4.95 | 7.06 | 3.24 | 1.38 | 5.22
